# Test results reported in the supplement of paper PMC12350171.
# Counter-ions that a name gives are not always drawn. Unmarked numbers belong to inactive results.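 Rule for the calls: active = AUC significantly below DMSO controls by Student t-fit with adjusted P under 0.01; inactive = not significantly reduced.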
# Tested on: Haemophilus parainfluenzae
# Assay: growth AUC normalised to DMSO control (fraction of control); higher = less growth inhibition, active = hit call of the paper
# Conditions: 20 µM
# Method in brief: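 After two anaerobic passages, pathogens were added at a starting OD578 of 0.01 to pre-reduced mGAM plates holding compound at 20 μM with 1% DMSO; hemin and NAD were supplemented for Haemophilus parainfluenzae. Sealed with breathable membranes, plates were read at OD578 hourly for 24 h, in three biological replicates. The trapezoidal rule, applied up to the exponential-to-stationary transition, gave the growth-curve AUC, which was normalised to DMSO controls on the same plate.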
row,Structure (SMILES),growth AUC normalised to DMSO control
1,O=C(O)COCCN1CCN(C(c2ccccc2)c2ccc(Cl)cc2)CC1 (centres undefined) [Cetirizine dihydrochloride],0.943
2,CC(=O)O[C@@]12CO[C@@H]1C[C@H](O)[C@@]1(C)C(=O)[C@H](O)C3=C(C)[C@@H](OC(=O)[C@H](O)[C@@H](NC(=O)OC(C)(C)C)c4ccccc4)C[C@@](O)([C@@H](OC(=O)c4ccccc4)[C@H]21)C3(C)C [Docetaxel],1.05
3,O=C(O)c1ccccc1Nc1cccc(C(F)(F)F)c1 [Flufenamic acid],0.932
4,COCCOC(=O)C1=C(C)NC(C)=C(C(=O)OC/C=C/c2ccccc2)C1c1cccc([N+](=O)[O-])c1 (centres undefined) [Cilnidipine],1
5,CCOC(=O)OC(C)OC(=O)[C@@H]1N2C(=O)[C@@H](NC(=O)[C@H](N)c3ccccc3)[C@H]2SC1(C)C (some centres undefined) [Bacampicillin hydrochloride],0.0618 (active)
6,CCCCCCCN(CC)CCCC(O)c1ccc(NS(C)(=O)=O)cc1 (centres undefined) [Ibutilide fumarate],0.938
7,COC(=O)Nc1nc2cc(Sc3ccccc3)ccc2[nH]1 [Fenbendazole],1.04
8,CC[C@H](C)C(=O)O[C@H]1C[C@H](O)C=C2C=C[C@H](C)[C@H](CC[C@@H](O)C[C@@H](O)CC(=O)O)[C@H]21 [Pravastatin],1.09
9,COCCc1ccc(OCC(O)CNC(C)C)cc1 (stereo not drawn) [Metoprolol-(+)-tartrate salt],0.952
10,Clc1ccc(C(c2ccccc2Cl)C(Cl)Cl)cc1 (centres undefined) [Mitotane],1.01
11,CC(=O)Nc1ccc(OCC(O)CNC(C)C)cc1 (centres undefined) [Practolol],1.01
12,CCc1cccc2c3c([nH]c12)C(CC)(CC(=O)O)OCC3 (centres undefined) [Etodolac],1.02
13,CCCCOC(=O)c1ccc(O)cc1 [Butylparaben],0.97
14,O=C(O)Cc1sc(-c2ccccc2)nc1-c1ccc(Cl)cc1 [Fentiazac],1.03
15,CC12CC3CC(C)(C1)CC(N)(C3)C2 [Memantine hydrochloride],0.986
16,C#C[C@]1(O)CC[C@H]2[C@@H]3[C@H](C)CC4=C(CCC(=O)C4)[C@H]3CC[C@@]21C [Tibolone],0.966
17,Cn1cnc([N+](=O)[O-])c1Sc1ncnc2[nH]cnc12 [Azathioprine],1.11
18,NC12CC3CC(CC(C3)C1)C2 [Adamantamine fumarate],1.05
19,CN1CCN2c3ncccc3Cc3ccccc3C2C1 (centres undefined) [Mirtazapine],1.49
20,CN(N=O)C(=O)N[C@H]1C(O)O[C@H](CO)[C@@H](O)[C@@H]1O (mixture of isomers) [Streptozotocin],0.172 (active)

row,Structure (SMILES),growth AUC normalised to DMSO control
1,NC[C@@H]1O[C@@H](O[C@H]2[C@H](O)[C@@H](O[C@H]3O[C@H](CO)[C@@H](O)[C@H](N)[C@H]3O)[C@H](N)C[C@@H]2N)[C@@H](O)[C@H](O)[C@H]1O [Kanamycin A sulfate],0.976
2,C/C(=C(\CCOP(=O)(O)O)SC(=O)c1ccccc1)N(C=O)Cc1cnc(C)nc1N [Benfotiamine],0.999
3,NS(=O)(=O)c1cc2c(cc1C(F)(F)F)NC(Cc1ccccc1)NS2(=O)=O (centres undefined) [Bendroflumethiazide],1.02
4,Cc1cc(C)nc(NS(=O)(=O)c2ccc(N)cc2)n1 [Sulfamethazine sodium salt],0.999
5,O=C(O)c1cccnc1Nc1cccc(C(F)(F)F)c1 [Niflumic acid],1.02
6,O=C(CCCCCCC(=O)Nc1ccccc1)NO [Vorinostat],1.07
7,CC(C)[N+](C)(CCOC(=O)C1c2ccccc2Oc2ccccc21)C(C)C [Propantheline bromide],0.988
8,c1cnc(N2CCN(Cc3ccc4c(c3)OCO4)CC2)nc1 [Piribedil],1.02
9,CCCC(=O)Nc1ccc(OCC(O)CNC(C)C)c(C(C)=O)c1 (centres undefined) [Acebutolol hydrochloride],1.03
10,NS(=O)(=O)c1cc2c(cc1C(F)(F)F)NCNS2(=O)=O [Hydroflumethiazide],0.991
11,O=C(O)[C@H]1/C(=C/CO)O[C@@H]2CC(=O)N21 [Clavulanate potassium salt],1.06
12,Cc1cc(C(C)(C)C)c(O)c(C)c1CC1=NCCN1 [Oxymetazoline hydrochloride],0.991
13,COc1ccc([C@@H]2CC(=O)c3c(O)cc(O[C@@H]4O[C@H](CO[C@@H]5O[C@@H](C)[C@H](O)[C@@H](O)[C@H]5O)[C@@H](O)[C@H](O)[C@H]4O)cc3O2)cc1O [Hesperidin],1.07
14,CCCSc1ccc2[nH]c(NC(=O)OC)nc2c1 [Albendazole],1.08
15,OC(Cn1cncn1)(Cn1cncn1)c1ccc(F)cc1F [Fluconazole],1.07
16,CC[C@H]1OC(=O)[C@H](C)[C@@H](O[C@H]2C[C@@](C)(OC)[C@@H](O)[C@H](C)O2)[C@H](C)[C@@H](O[C@@H]2O[C@H](C)C[C@H](N(C)C)[C@H]2O)[C@](C)(OC)C[C@@H](C)C(=O)[C@H](C)[C@@H](O)[C@]1(C)O [Clarithromycin],0.0384 (active)
17,CCCCN1CCCCC1C(=O)Nc1c(C)cccc1C (centres undefined) [Bupivacaine hydrochloride],0.967
18,CCN(CC)CCNC(C(=O)OCCC(C)C)c1ccccc1 (centres undefined) [Camylofine chlorhydrate],0.98
19,CC1(C)O[C@@H]2C[C@H]3[C@@H]4C[C@H](F)C5=CC(=O)C=C[C@]5(C)[C@@]4(F)[C@@H](O)C[C@]3(C)[C@]2(C(=O)CO)O1 [Fluocinolone acetonide],0.995
